Experimental data reported in PubChem BioAssay.
Inconclusive results are not listed. The source made the active and inactive calls. Cut-off read from the data, not from the text of the source, unless noted: active = percent of DMSO control GFP below about 86%; inactive = the rest, inconclusive results apart.

Key:
[1] = rapamycin-like changes in RPL19A-GFP expression – cell-based, S. cerevisiae, multiplex flow cytometry, primary screen (AID 1862);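 note: lower values mimic rapamycin by blocking the RPL19A rise seen in DMSO cells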; conditions: S. cerevisiae RPL19A-GFP strain, flow cytometry fluorescence, 3 h; at 10 µM; stronger effect = lower value
[2] = TOR pathway GLN3 branch reporter MEP2-GFP changes – S. cerevisiae, multiplex flow cytometry, primary screen (AID 1867;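 active = GFP response, as percent of the DMSO control, above the screen-wide mean plus 3 SD, about 139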;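 note: median GFP channel fluorescence of barcode-gated MEP2-GFP cells measured by flow cytometry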); conditions: S. cerevisiae MEP2-GFP strain, 3 h, at 10 µM, stronger effect = higher value, 100% means same as DMSO wells
[3] = TOR pathway RTG branch CIT2 reporter changes – S. cerevisiae, GFP fusion, multiplex flow cytometry, primary screen (AID 1870;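 active = percent response above a set limit, the screen-wide mean plus 3 SD, cut at about 130% in these data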;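 note: barcoded CIT2-GFP strain pooled with four other GFP strains with rapamycin as positive control; median GFP fluorescence per well over plate mean of DMSO wells so 100% = DMSO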); conditions: S. cerevisiae CIT2-GFP expression, 3 h, at 10 µM, stronger effect = higher value
[4] = TOR pathway LAP4-GFP level changes – S. cerevisiae, multiplex flow cytometry, primary screen (AID 1873;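 active = GFP signal, as percent of the solvent control, above the screen mean plus 3 SD, about 149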); conditions: S. cerevisiae LAP4-GFP expression, 3 h, at 10 µM, stronger effect = higher value
[5] = yeast AGP1-GFP level changes, GLN3 branch – cell-based, multiplex flow cytometry, S. cerevisiae, primary screen (AID 1887;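 active = GFP signal above the screen-wide mean plus 3 SD, that is over about 124.5% of the solvent control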;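 note: AGP1-GFP fusion strain of S. cerevisiae within a five-strain barcoded multiplex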); conditions: 3 h, at 10 µM, stronger effect = higher value
[6] = reduced mouse 2C T cell binding to pMHC/ICAM-1 vesicles – MLPCN validation set, flow cytometry, LFA-1/ICAM-1 modulator project, pilot screen (AID 2523;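 active = response below a set limit, under 55% cells CD8-positive and vesicle-bound, and CD8 cells' 90th-percentile brightness under 279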;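 for vesicle binding response: mean PE anti-B7-1 fluorescence of CD8+ cells relative to row control; 100% = QL9-loaded vesicles with DMSO vehicle in the same plate row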); conditions: 2C mouse CD8+ T cells, at 7 µM, stronger effect = lower value; double positive events: measured here: CD8+/vesicle+ event percentage
[7] = target: Integrin beta-1 (Homo sapiens) + Integrin alpha-4 (Homo sapiens) (UniProt P13612+P05556); assay: alpha4beta1 integrin LIBS antibody binding reduction – U937 cells, HUTS-21 mAb, flow cytometry, validation set, VLA-4 allosteric modulator project, pilot screen (AID 2674;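 active = inhibition above 50%, about 3 SD of the validation set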;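 note: antibody binding induced by the VLA-4 ligand LDV present at three times its Kd; 0% = LDV ligand with antibody and no compound and 100% = antibody without LDV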); conditions: HUTS-21 LIBS mAb binding, at 6.7 µM, stronger effect = higher value, binding induced by LDV ligand
Integrin beta-1 (Homo sapiens) + Integrin alpha-4 (Homo sapiens), sequence (P05556 whole entry, looked up): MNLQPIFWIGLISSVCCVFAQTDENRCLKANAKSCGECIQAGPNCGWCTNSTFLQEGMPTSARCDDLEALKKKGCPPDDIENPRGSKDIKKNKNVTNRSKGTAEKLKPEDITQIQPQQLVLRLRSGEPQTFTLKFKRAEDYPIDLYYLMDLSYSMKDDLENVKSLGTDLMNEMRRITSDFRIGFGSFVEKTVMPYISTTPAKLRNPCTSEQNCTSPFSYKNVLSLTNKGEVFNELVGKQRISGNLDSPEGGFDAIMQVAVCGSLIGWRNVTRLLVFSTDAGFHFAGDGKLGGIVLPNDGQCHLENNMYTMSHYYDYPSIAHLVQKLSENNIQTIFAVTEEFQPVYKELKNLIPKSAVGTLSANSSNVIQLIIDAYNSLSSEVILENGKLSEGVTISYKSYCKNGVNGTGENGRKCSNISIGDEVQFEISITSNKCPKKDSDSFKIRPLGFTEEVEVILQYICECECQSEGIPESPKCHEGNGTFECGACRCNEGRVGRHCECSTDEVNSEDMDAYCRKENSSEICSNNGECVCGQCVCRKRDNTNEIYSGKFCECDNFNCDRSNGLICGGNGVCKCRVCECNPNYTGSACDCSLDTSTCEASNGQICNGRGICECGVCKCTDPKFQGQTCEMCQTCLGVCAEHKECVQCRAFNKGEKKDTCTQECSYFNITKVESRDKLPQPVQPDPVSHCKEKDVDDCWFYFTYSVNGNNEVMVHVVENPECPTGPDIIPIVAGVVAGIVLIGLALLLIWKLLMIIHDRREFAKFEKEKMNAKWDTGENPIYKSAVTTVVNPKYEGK
Integrin beta-1 (Homo sapiens) + Integrin alpha-4 (Homo sapiens), sequence (P13612 whole entry, looked up): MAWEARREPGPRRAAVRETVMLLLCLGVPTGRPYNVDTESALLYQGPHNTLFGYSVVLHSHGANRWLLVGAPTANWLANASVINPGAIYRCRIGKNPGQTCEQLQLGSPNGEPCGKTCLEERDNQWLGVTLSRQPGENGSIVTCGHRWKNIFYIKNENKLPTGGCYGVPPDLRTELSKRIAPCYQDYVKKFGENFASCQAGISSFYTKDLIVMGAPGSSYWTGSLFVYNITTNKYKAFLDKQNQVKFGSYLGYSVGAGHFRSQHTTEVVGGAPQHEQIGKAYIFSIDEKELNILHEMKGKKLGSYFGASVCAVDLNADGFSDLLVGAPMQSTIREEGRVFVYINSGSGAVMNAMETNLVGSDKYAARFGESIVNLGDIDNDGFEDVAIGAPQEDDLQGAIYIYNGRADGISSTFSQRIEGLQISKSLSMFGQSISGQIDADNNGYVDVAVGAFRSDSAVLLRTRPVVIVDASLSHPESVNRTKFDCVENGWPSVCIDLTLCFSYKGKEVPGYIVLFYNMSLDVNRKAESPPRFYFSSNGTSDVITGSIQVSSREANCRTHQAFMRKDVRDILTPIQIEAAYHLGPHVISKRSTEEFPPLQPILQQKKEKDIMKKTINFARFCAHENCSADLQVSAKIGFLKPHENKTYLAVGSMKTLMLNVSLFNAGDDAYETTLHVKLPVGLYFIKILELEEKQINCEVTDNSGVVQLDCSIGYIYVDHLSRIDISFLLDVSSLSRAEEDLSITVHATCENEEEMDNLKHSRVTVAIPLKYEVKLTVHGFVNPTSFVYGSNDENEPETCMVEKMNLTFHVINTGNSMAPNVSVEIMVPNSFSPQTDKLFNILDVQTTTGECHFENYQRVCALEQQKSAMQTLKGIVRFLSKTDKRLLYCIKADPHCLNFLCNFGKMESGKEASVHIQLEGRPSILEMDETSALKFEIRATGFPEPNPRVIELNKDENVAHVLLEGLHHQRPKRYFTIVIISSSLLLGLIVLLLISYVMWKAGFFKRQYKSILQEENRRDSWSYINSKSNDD

[8] = calorie-restriction mimetic ROS inhibitors, yeast – validation compound set, pilot screen (AID 2706;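 active = superoxide response below 65% of plate, a cut near 3 SD across the whole screen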;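 note: yeast exposed to compound for one week at 30 degrees C before staining; 100% = mean of all compound wells on the same plate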); conditions: S. cerevisiae aging, superoxide DHE fluorescence; at 10 µM; stronger effect = lower value
[9] = target: Beta-adrenergic receptor kinase 1 (Homo sapiens) (UniProt P25098); assay: GRK2 binders displacing RNA aptamer, biochemical, validation, human GRK2, bead flow cytometry (AID 488806;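 active = aptamer binding inhibition above 30%, about 3 SD of noise from non-fluorescent compounds; inactive = inhibition at or below 30%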); conditions: bead-bound GRK2, FAM-aptamer displacement, at 10 µM, stronger effect = higher value
Beta-adrenergic receptor kinase 1 (Homo sapiens), sequence (P25098 whole entry, looked up): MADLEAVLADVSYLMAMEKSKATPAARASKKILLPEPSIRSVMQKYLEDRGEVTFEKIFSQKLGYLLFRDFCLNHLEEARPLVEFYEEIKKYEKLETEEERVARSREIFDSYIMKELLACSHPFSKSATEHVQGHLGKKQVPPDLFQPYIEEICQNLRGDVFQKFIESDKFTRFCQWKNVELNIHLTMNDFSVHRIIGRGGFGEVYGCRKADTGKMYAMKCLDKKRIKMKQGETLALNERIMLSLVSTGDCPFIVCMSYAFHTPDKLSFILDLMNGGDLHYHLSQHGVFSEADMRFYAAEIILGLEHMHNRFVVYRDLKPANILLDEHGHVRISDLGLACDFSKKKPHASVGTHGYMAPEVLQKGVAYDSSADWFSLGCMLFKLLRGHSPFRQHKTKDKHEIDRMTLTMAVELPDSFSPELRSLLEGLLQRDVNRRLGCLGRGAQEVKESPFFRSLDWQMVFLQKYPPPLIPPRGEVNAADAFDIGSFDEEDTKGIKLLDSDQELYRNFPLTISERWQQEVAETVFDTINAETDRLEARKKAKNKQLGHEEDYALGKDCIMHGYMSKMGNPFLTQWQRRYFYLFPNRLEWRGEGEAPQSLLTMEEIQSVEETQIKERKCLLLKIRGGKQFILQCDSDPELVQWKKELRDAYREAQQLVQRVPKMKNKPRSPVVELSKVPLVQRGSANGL

[10] = target: Beta-2 adrenergic receptor (Homo sapiens) (UniProt P07550); assay: agonist-induced loss of surface beta2AR – cell-based, FAP fluorogen, flow cytometry, validation set, pilot screen (AID 504459;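 active = percent response above 42, roughly 3 SD of non-fluorescent test compounds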;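 note: agonist-driven loss of surface beta2AR via internalization measured by FAP dye flow cytometry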); conditions: Am2.2-beta2AR cells, at 10 µM, stronger effect = higher value
Beta-2 adrenergic receptor (Homo sapiens), sequence (P07550 whole entry, looked up): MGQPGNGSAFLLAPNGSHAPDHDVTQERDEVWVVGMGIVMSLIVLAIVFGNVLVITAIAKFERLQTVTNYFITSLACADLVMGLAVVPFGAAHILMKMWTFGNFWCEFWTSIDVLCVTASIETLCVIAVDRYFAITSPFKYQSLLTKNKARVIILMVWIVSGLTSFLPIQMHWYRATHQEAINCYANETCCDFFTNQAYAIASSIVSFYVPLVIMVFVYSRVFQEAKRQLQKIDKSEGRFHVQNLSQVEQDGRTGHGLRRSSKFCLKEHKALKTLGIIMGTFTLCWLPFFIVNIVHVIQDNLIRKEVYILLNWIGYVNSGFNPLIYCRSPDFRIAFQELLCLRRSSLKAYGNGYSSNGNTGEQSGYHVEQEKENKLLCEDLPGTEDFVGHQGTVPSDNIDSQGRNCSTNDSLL

[11] = target: AP-2 complex subunit beta (Homo sapiens) (UniProt P63010); assay: beta-arrestin/AP2 interaction blockers – biochemical, validation set, GST-AP2 beads, flow cytometry, pilot screen (AID 504541;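 active = inhibition above 54%, about 3 SD of non-fluorescent compounds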;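 note: AP2 carries R879A mutation and is captured from E. coli lysate; bead-bound FITC arrestin peptide fluorescence measuring arrestin peptide binding to AP2; 0% = DMSO wells and 100% = excess unlabeled arrestin peptide control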); conditions: FITC arrestin peptide, at 10 µM, stronger effect = higher value, AP2 beta2 appendage fragment, R879A mutant
AP-2 complex subunit beta (Homo sapiens), sequence (P63010 whole entry, looked up, the tested form may be a part, one chain of several): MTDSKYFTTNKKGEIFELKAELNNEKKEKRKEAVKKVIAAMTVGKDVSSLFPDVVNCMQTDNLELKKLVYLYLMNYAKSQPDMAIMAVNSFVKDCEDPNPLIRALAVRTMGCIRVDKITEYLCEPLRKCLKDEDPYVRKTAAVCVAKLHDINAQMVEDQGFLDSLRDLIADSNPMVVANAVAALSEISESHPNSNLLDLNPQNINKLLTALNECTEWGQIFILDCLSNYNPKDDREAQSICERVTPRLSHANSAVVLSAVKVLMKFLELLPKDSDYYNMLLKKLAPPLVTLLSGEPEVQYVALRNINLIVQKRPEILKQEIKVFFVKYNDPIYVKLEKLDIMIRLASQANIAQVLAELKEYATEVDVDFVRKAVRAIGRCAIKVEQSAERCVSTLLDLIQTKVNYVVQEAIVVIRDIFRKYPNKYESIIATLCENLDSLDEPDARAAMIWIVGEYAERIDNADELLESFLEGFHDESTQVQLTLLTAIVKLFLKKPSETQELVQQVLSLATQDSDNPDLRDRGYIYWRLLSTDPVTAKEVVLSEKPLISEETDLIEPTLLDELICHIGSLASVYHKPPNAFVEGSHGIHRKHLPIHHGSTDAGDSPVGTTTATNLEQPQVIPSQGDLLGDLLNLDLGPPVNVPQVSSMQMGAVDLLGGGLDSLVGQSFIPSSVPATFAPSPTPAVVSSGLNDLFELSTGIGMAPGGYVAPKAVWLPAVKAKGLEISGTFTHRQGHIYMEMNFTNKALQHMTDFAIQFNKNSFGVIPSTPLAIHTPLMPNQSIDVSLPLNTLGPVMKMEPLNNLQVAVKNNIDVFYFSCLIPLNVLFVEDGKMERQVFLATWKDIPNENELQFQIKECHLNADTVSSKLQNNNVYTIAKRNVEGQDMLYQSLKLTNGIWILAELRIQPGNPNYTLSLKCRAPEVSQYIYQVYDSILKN

[12] = cytosolic pH regulators acting via V-ATPase – S. cerevisiae, pHLuorin, HTS validation (AID 504600; in the data active = response above about 15%;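 note: plate controls were DMSO for no effect and reference compound for full effect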); conditions: V-ATPase proton transport, at 10 µM, stronger effect = higher value
[13] = test system: anti-desmoglein-3 scFv antibody binding to human DSG3; assay: blockers of pathogenic pemphigus antibody–desmoglein-3 binding – biochemical, validation compound set, bead-based, flow cytometry, pilot screen (AID 588368;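 active = binding below the plate cutoff, the plate median minus 3 SD, with a reading above zero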;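 note: signal is the median channel fluorescence of bead-bound GFP antibody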); conditions: Protein G beads, DSG3-Fc, scFv-GFP binding, at 10 µM, stronger effect = lower value
[14] = Nile Red efflux blockade in pump-expressing yeast – validation compound set, multiplex, phenotypic, pilot screen (AID 588506;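 active = efflux inhibition above 0.42, the validation set average plus 4 SD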;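 note: Nile Red retained in cells so higher fluorescence means more efflux inhibition; 0 = negative control wells and 1 = enniatin B 25 µM full block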); conditions: S. cerevisiae pump-expressing triplex, Nile Red efflux flow cytometry; at 10 µM; stronger effect = higher value; the pumps come from Candida albicans
[15] = target: ATP-binding cassette sub-family B member 6 (Homo sapiens) (UniProt Q9NP58); assay: blockers of ABCB6-driven porphyrin uptake – K562-ABCB6 cells, flow cytometry, validation set, pilot screen (AID 588550;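 active = inhibition above the screen-wide mean plus 3 SD, about 51%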;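 note: 0% = DMSO wells and 100% = benzethonium chloride 70 µM positive control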); conditions: K562-ABCB6 porphyrin accumulation, 1 h, at 10 µM, stronger effect = higher value
ATP-binding cassette sub-family B member 6 (Homo sapiens), sequence (Q9NP58 whole entry, looked up): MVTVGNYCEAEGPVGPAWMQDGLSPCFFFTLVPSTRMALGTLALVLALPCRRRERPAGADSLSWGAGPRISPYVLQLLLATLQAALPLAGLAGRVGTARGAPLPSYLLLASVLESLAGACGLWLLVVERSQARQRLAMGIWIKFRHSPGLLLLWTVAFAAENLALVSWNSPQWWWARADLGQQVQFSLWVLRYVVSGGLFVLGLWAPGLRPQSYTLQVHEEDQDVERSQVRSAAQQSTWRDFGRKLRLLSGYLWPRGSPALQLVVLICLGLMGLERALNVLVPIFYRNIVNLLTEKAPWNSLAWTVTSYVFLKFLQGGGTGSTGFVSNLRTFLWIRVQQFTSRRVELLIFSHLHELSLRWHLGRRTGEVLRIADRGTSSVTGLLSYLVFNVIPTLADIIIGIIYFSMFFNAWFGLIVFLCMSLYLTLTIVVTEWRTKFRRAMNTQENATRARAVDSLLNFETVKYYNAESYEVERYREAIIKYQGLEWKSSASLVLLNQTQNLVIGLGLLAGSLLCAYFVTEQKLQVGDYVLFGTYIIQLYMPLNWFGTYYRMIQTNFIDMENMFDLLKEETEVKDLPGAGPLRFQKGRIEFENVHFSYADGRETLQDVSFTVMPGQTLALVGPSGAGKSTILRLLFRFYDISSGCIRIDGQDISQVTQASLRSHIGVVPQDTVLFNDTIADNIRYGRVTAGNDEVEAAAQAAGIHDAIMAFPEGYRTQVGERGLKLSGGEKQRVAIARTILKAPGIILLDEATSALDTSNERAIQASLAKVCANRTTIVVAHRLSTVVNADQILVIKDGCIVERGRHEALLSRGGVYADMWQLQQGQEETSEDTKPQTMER

[16] = AML differentiation inducers, ER-HoxA9 marrow cells – cell-based, GFP/MAC1 double positive, flow cytometry, validation set, primary screen (AID 588685;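 active = differentiation response of at least 50%, scaled between solvent and reference control, from cells with both markers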;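 note: compound exposure lasts four days before antibody staining and flow analysis; 0% = DMSO wells and 100% = 5 µM fulvestrant positive control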); conditions: stronger effect = higher value, normalized: vehicle 0, fulvestrant 100

Cc1cccc(N2CCN(C(=S)c3ccccc3)CC2)c1
63.1%: double positive events [6]
inactive: percent of DMSO control GFP [1] 100% | GFP response vs DMSO [2] 108% | percent response of DMSO control [3] 100% | GFP response vs DMSO [4] 88.7% | GFP response, % of DMSO [5] 90.8% | vesicle binding response [6] 5220% | inhibition [7] -4.6% | superoxide response (% of plate) [8] 101% | aptamer binding inhibition [9] 0% | response [10] -1.25% | inhibition [11] -6.82% | response [12] 1.76% | binding (% of control) [13] 95.3% | efflux inhibition (fraction of control) [14] -0.14 | inhibition [15] 2% | differentiation response [16] -8.55%

O=C(NCCc1ccccc1)C1CCN(C2CCN(Cc3ccco3)CC2)CC1
58.9%: double positive events [6]
inactive: percent of DMSO control GFP [1] 98.6% | GFP response vs DMSO [2] 105% | percent response of DMSO control [3] 101% | GFP response vs DMSO [4] 118% | GFP response, % of DMSO [5] 120% | vesicle binding response [6] 159% | inhibition [7] -9.63% | superoxide response (% of plate) [8] 92.6% | aptamer binding inhibition [9] -13% | response [10] -41.8% | inhibition [11] -2.11% | response [12] -0.87% | binding (% of control) [13] 126% | efflux inhibition (fraction of control) [14] -0.04 | inhibition [15] 6% | differentiation response [16] -5.97%

Cc1nc2cc3ccccc3cc2c(=O)[nH]1
inactive: percent of DMSO control GFP [1] 102% | GFP response vs DMSO [2] 106% | percent response of DMSO control [3] 101% | GFP response vs DMSO [4] 104% | GFP response, % of DMSO [5] 96.6% | vesicle binding response [6] 160% | inhibition [7] -26.1% | superoxide response (% of plate) [8] 104% | aptamer binding inhibition [9] 6% | response [10] 9.81% | inhibition [11] -19.1% | response [12] 1.08% | binding (% of control) [13] 98% | efflux inhibition (fraction of control) [14] 0.07 | inhibition [15] -9% | differentiation response [16] -2.64%
60.4%: double positive events [6]

CN(C)c1ccc(CNCCC(Cc2ccccc2)c2ccco2)cc1 (configuration not stated)
inactive: percent of DMSO control GFP [1] 101% | GFP response vs DMSO [2] 93.5% | percent response of DMSO control [3] 108% | GFP response vs DMSO [4] 89.4% | GFP response, % of DMSO [5] 101% | vesicle binding response [6] 31.1% | inhibition [7] 1.12% | superoxide response (% of plate) [8] 92.3% | aptamer binding inhibition [9] -4% | response [10] 9.55% | inhibition [11] -16.6% | response [12] 2.43% | binding (% of control) [13] 105% | efflux inhibition (fraction of control) [14] 0.17 | inhibition [15] 4% | differentiation response [16] -5.68%
58.2%: double positive events [6]

CC(C)OC(=O)C1C2C=CC3(CN(CC4CCCO4)C(=O)C13)O2 (configuration not stated)
inactive: percent of DMSO control GFP [1] 99.1% | GFP response vs DMSO [2] 104% | percent response of DMSO control [3] 98.6% | GFP response vs DMSO [4] 117% | GFP response, % of DMSO [5] 102% | vesicle binding response [6] 152% | inhibition [7] -4.52% | superoxide response (% of plate) [8] 100% | aptamer binding inhibition [9] 1% | response [10] 1.99% | inhibition [11] -4.29% | response [12] -0.97% | binding (% of control) [13] 98% | efflux inhibition (fraction of control) [14] 0.19 | inhibition [15] 7% | differentiation response [16] -16.8%
58.9%: double positive events [6]

CCNC(=O)C(Cc1ccccc1)NC(=O)OCc1ccccc1 (configuration not stated)
62.5%: double positive events [6]
inactive: percent of DMSO control GFP [1] 101% | GFP response vs DMSO [2] 103% | percent response of DMSO control [3] 99.6% | GFP response vs DMSO [4] 117% | GFP response, % of DMSO [5] 106% | vesicle binding response [6] 367% | inhibition [7] 19.3% | superoxide response (% of plate) [8] 112% | aptamer binding inhibition [9] 2% | response [10] -19.9% | inhibition [11] 1.34% | response [12] 0.55% | binding (% of control) [13] 108% | efflux inhibition (fraction of control) [14] 0 | inhibition [15] 6% | differentiation response [16] -12.9%
